“And” between values parts separate entries of the source, which are not always exact repeats. Equal entries are not always repeated. Hit rate of the full screen: of about 5,500 compounds, about 2,000 (36%) were called active. Roughly 18% stayed inconclusive and do not appear here. No stated cut-off is given here; in the data, active means normalized growth mostly below about 0.91 (no sharp cut-off); inconclusive means no clear call, values can overlap the other calls; inactive means mostly above about 0.92. Some of the results follow.
Test: chemical genetic growth profiling, strain panel (AID 1159580);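 further: tested at 20 µM; growth read once vehicle control cultures reached saturation at 30 °C; 1 = growth at the plate median or of vehicle wells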
Details: S. cerevisiae deletion strains, growth OD
[1] = locus YAL040C, strain CLN3, stronger effect = lower value
[2] = locus YCL061C, strain MRC1 (second series), stronger effect = lower value
[3] = locus YDR150W, strain NUM1, stronger effect = lower value
[4] = locus YDR363W, strain ESC2, stronger effect = lower value
[5] = locus YER002W, strain NOP16, stronger effect = lower value
[6] = locus YGR078C, strain PAC10, stronger effect = lower value
[7] = locus YMR263W, strain SAP30, stronger effect = lower value
[8] = locus YMR307W, strain GAS1, stronger effect = lower value
[9] = locus YNL128W, strain TEP1, stronger effect = lower value
[10] = locus YNL175C, strain NOP13, stronger effect = lower value
[11] = locus YNL197C, strain WHI3, stronger effect = lower value
[12] = locus YNL224C, strain SQS1, stronger effect = lower value
[13] = locus YOR083W, strain WHI5 (second series), stronger effect = lower value
[14] = locus YPL241C, strain CIN2, stronger effect = lower value
[15] = locus YGR229C, strain SMI1, stronger effect = lower value
[16] = locus YHR030C, strain SLT2, stronger effect = lower value
[17] = locus YHR079C, strain IRE1, stronger effect = lower value
[18] = locus YJL095W, strain BCK1, stronger effect = lower value
[19] = locus YJR066W, strain TOR1, stronger effect = lower value
[20] = locus YLR113W, strain HOG1, stronger effect = lower value
[21] = locus YNL183C, strain NPR1, stronger effect = lower value
[22] = locus YOR231W, strain MKK1, stronger effect = lower value
[23] = locus YPL256C, strain CLN2, stronger effect = lower value

Measured: normalized growth

COc1cc2nc(N3CCN(C(=O)OCc4ccccc4)C(C(=O)NC(C)(C)C)C3)nc(N)c2cc1OC (stereo not given)
active: [5] 1.14 [resistant]
inactive: [1] 0.999 | [2] 0.984 | [3] 0.997 | [4] 0.967 | [6] 1.01 | [7] 0.993 | [8] 0.989 | [9] 1.08 | [10] 1.02 | [11] 1.03 | [12] 1.03 | locus YNL322C, strain KRE1, stronger effect = lower value 0.985 | [13] 1.07 | [14] 0.991

COc1cc2nc(N3CC=[N+](C(=O)c4ccco4)CC3)nc(N)c2cc1OC
inactive: [1] 1.02 | [2] 1 | [3] 1 | [4] 1.01 | [5] 1.01 | [6] 1.01 | [15] 1.01 | [9] 1 | locus YNL153C, strain GIM3, stronger effect = lower value 0.978 | [10] 0.998 | [11] 1.01 | [12] 1.06 | [13] 1.01 | [14] 1

COc1cc2nc(N3CCN(C(=O)C4COc5ccccc5O4)CC3)nc(N)c2cc1OC (stereo not given)
inactive: [1] 0.982 | [2] 0.985 | [4] 1.07 | [5] 1.01 | [6] 0.986 | [16] 1.03 | [17] 0.981 | [18] 0.983 | [19] 0.968 | [20] 0.999 | [7] 1.01 | [9] 1.01 | [10] 0.99 | [21] 0.939 | [11] 0.947 | [12] 1.01 | [13] 0.988 | [22] 0.983 | [23] 0.988

CC(C)=CC1C(C(=O)OCc2cccc(Oc3ccccc3)c2)C1(C)C (stereo not given)
inactive: locus YAL021C, strain ccr4, stronger effect = lower value 1.01 | locus YAL026C, strain drs2, stronger effect = lower value 1.02 | locus YAL030W, strain snc1, stronger effect = lower value 1.01 | locus YBL061C, strain skt5, stronger effect = lower value 1.01 | locus YBR009C, strain hhf1, stronger effect = lower value 1.01 | locus YBR021W, strain FUR4, stronger effect = lower value 0.998 | locus YBR023C, strain chs3, stronger effect = lower value 1.01 | locus YBR171W, strain sec66, stronger effect = lower value 1.02 | locus YBR229C, strain ROT2, stronger effect = lower value 0.947 | locus YBR231C, strain swc5, stronger effect = lower value 0.994 | locus YBR279W, strain paf1, stronger effect = lower value 1 | locus YCL011C, strain gbp2, stronger effect = lower value 1.01 | locus YCL016C, strain dcc1, stronger effect = lower value 1.01 | locus YCL029C, strain bik1, stronger effect = lower value 0.972 | locus YCL069W, strain vba3, stronger effect = lower value 1.01 | locus YCR088W, strain abp1, stronger effect = lower value 1.01 | locus YDL005C, strain med2, stronger effect = lower value 1.01 | locus YDL035C, strain GPR1, stronger effect = lower value 0.965 | locus YDL040C, strain nat1, stronger effect = lower value 1 | locus YDL074C, strain BRE1, stronger effect = lower value 1.01 | locus YDL101C, strain DUN1, stronger effect = lower value 0.997 | locus YDL185W, strain tfp1, stronger effect = lower value 0.968 | locus YDL192W, strain arf1, stronger effect = lower value 0.987 | locus YDR001C, strain nth1, stronger effect = lower value 1.01 | locus YDR069C, strain doa4, stronger effect = lower value 0.99 | locus YDR101C, strain arx1, stronger effect = lower value 0.967 | locus YDR137W, strain rgp1, stronger effect = lower value 0.993 | [3] 0.993 | locus YDR159W, strain sac3, stronger effect = lower value 1.02 | locus YDR162C, strain NBP2, stronger effect = lower value 0.964 | locus YDR195W, strain ref2 0.98 | locus YDR297W, strain sur2, stronger effect = lower value 1 | locus YDR318W, strain mcm21, stronger effect = lower value 0.986 | locus YDR334W, strain swr1, stronger effect = lower value 1.01 | locus YDR335W, strain msn5, stronger effect = lower value 1.02 | locus YDR388W, stronger effect = lower value 0.983 | locus YDR392W, strain spt3, stronger effect = lower value 1.02 | locus YDR502C, strain sam2, stronger effect = lower value 0.992 | locus YEL003W, strain gim4, stronger effect = lower value 1.01 | locus YEL037C, strain rad23, stronger effect = lower value 1.01 | locus YEL061C, strain CIN8 (second series), stronger effect = lower value 1.01 | locus YEL061C, strain CIN8, stronger effect = lower value 0.995 | locus YER015W, strain faa2, stronger effect = lower value 1.01 | locus YER016W, strain bim1, stronger effect = lower value 1.01 | locus YER110C, stronger effect = lower value 0.978 | locus YER111C, strain swi4, stronger effect = lower value 1.01 | locus YER155C, strain BEM2 (second series), stronger effect = lower value 1.02 | locus YER155C, strain BEM2, stronger effect = lower value 0.998 | locus YER167W, strain BCK2, stronger effect = lower value 0.99 | locus YFR010W, strain ubp6, stronger effect = lower value 0.997 | locus YGL078C, strain dbp3, stronger effect = lower value 0.987 | locus YGL086W, strain mad1, stronger effect = lower value 0.996 | locus YGL167C, strain pmr1, stronger effect = lower value 1.02 | locus YGL173C, strain kem1, stronger effect = lower value 1 | locus YGL227W, strain vid30, stronger effect = lower value 1.01 | locus YGL240W, strain doc1, stronger effect = lower value 1.03 | locus YGL248W, strain PDE1, stronger effect = lower value 1.01 | locus YGL253W, strain hxk2, stronger effect = lower value 1.01 | [6] 1.01 | locus YGR135W, strain pre9, stronger effect = lower value 0.982 | [15] 0.99 | locus YGR252W, strain gcn5, stronger effect = lower value 0.991 | locus YHR013C, strain ard1, stronger effect = lower value 1.01 | locus YHR027C, strain rpn1, stronger effect = lower value 1.01 | [16] 0.987 and 0.975 | locus YHR079C, strain IRE1 (second series), stronger effect = lower value 0.99 | [17] 0.979 | locus YHR094C, strain hxt1, stronger effect = lower value 0.988 | locus YHR129C, strain ARP1, stronger effect = lower value 0.991 | locus YHR142W, strain chs7, stronger effect = lower value 1 | locus YHR200W, strain rpn10, stronger effect = lower value 0.976 | locus YIL066C, strain RNR3, stronger effect = lower value 0.96 | locus YIL073C, strain SPO22, stronger effect = lower value 1 | locus YIL125W, strain kgd1, stronger effect = lower value 0.976 | locus YIR030C, strain dcg1, stronger effect = lower value 0.982 | locus YJL092W, strain hpr5, stronger effect = lower value 1.01 | locus YJL095W, strain BCK1 (second series), stronger effect = lower value 1 | [18] 1.06 and 0.979 | locus YJL115W, strain asf1, stronger effect = lower value 1.02 | locus YJL129C, strain trk1, stronger effect = lower value 1.03 | locus YJL134W, strain LCB3, stronger effect = lower value 0.987 | locus YJL154C, strain vps35, stronger effect = lower value 1.01 | locus YJL164C, strain tpk1, stronger effect = lower value 1.01 | locus YJL166W, strain qcr8, stronger effect = lower value 1 | locus YJL168C, strain set2, stronger effect = lower value 0.994 | locus YJL187C, strain SWE1 (second series), stronger effect = lower value 1.04 | locus YJR043C, strain POL32, stronger effect = lower value 0.971 | [19] 0.896 | locus YKL009W, strain mrt4, stronger effect = lower value 0.977 | locus YKL068W, stronger effect = lower value 0.987 | locus YKL085W, strain MDH1 (second series), stronger effect = lower value 1 | locus YKL085W, strain MDH1, stronger effect = lower value 1 | locus YKL160W, strain elf1, stronger effect = lower value 1.02 | locus YKL190W, strain CNB1, stronger effect = lower value 0.997 | locus YKR001C, strain vps1, stronger effect = lower value 0.992 | locus YKR026C, strain gcn3, stronger effect = lower value 1.01 | locus YKR091W, strain srl3, stronger effect = lower value 1.01 | locus YLL001W, strain dnm1, stronger effect = lower value 1.02 | locus YLL026W, stronger effect = lower value 1.01 | locus YLL041C, strain sdh2, stronger effect = lower value 1.02 | locus YLR027C, strain aat2, stronger effect = lower value 1.01 | locus YLR039C, strain RIC1, stronger effect = lower value 0.972 | locus YLR058C, strain SHM2, stronger effect = lower value 0.993 | locus YLR102C, strain apc9, stronger effect = lower value 0.991 | [20] 0.998 | locus YLR221C, strain rsa3, stronger effect = lower value 1.01 | locus YLR258W, strain gsy2, stronger effect = lower value 1.01 | locus YLR262C, strain YPT6 (second series), stronger effect = lower value 1.01 | locus YLR262C, strain YPT6, stronger effect = lower value 0.927 | locus YLR268W, strain sec22, stronger effect = lower value 0.993 | locus YLR320W, strain mms22, stronger effect = lower value 1.01 | locus YLR330W, strain CHS5, stronger effect = lower value 0.984 | locus YLR342W, strain FKS1 (second series), stronger effect = lower value 0.959 | locus YLR342W, strain FKS1, stronger effect = lower value 1.01 | locus YLR357W, strain rsc2, stronger effect = lower value 1.01 | locus YLR370C, strain arc18, stronger effect = lower value 1.03 | locus YLR371W, strain rom2, stronger effect = lower value 0.972 | locus YLR384C, strain iki3, stronger effect = lower value 1.02 | locus YLR418C, strain cdc73, stronger effect = lower value 0.985 | locus YML016C, strain PPZ1, stronger effect = lower value 0.993 | locus YML032C, strain rad52, stronger effect = lower value 0.983 | locus YML120C, strain ndi1, stronger effect = lower value 1.01 | locus YML124C, strain tub3, stronger effect = lower value 0.995 | locus YMR058W, strain fet3, stronger effect = lower value 1.02 | locus YMR078C, strain ctf18, stronger effect = lower value 0.972 | locus YMR125W, strain sto1, stronger effect = lower value 1.02 | locus YMR129W, stronger effect = lower value 1 | locus YMR205C, strain PFK2, stronger effect = lower value 0.993 | locus YMR223W, strain ubp8, stronger effect = lower value 0.983 | locus YMR231W, strain pep5, stronger effect = lower value 1.01 | [8] 1.02 | locus YNL067W, strain RPL9B, stronger effect = lower value 1.04 | locus YNL071W, strain lat1, stronger effect = lower value 1.01 | [21] 0.934 | locus YNL209W, strain ssb2, stronger effect = lower value 0.998 | locus YNL233W, strain BNI4, stronger effect = lower value 1.05 | locus YNL248C, strain rpa49, stronger effect = lower value 0.994 | locus YNL250W, strain rad50, stronger effect = lower value 0.982 | locus YNL271C, strain bni1, stronger effect = lower value 0.971 | locus YNL298W, strain CLA4, stronger effect = lower value 0.986 | locus YNL307C, strain MCK1, stronger effect = lower value 0.983 | locus YNL322C, strain KRE1 (second series), stronger effect = lower value 1.01 | locus YNR049C, strain mso1, stronger effect = lower value 1.01 | locus YNR052C, strain pop2, stronger effect = lower value 0.988 | locus YOL006C, strain TOP1, stronger effect = lower value 1.12 | locus YOL012C, strain htz1 1.31 | locus YOL147C, strain pex11, stronger effect = lower value 0.988 | locus YOR001W, strain rrp6, stronger effect = lower value 0.988 | locus YOR061W, strain CKA2, stronger effect = lower value 0.977 | locus YOR069W, strain VPS5, stronger effect = lower value 0.992 | locus YOR070C, strain gyp1, stronger effect = lower value 1 | locus YOR080W, strain dia2, stronger effect = lower value 1.01 | locus YOR083W, strain WHI5, stronger effect = lower value 1 | locus YOR106W, strain vam3, stronger effect = lower value 0.938 | locus YOR136W, strain idh2, stronger effect = lower value 0.996 | locus YOR144C, strain elg1, stronger effect = lower value 0.971 | locus YOR184W, strain ser1, stronger effect = lower value 0.992 | [22] 0.989 | locus YOR265W, strain rbl2, stronger effect = lower value 0.996 | locus YOR270C, strain vph1, stronger effect = lower value 0.948 | locus YOR290C, strain snf2, stronger effect = lower value 1.02 | locus YOR316C, strain cot1, stronger effect = lower value 0.985 | locus YPL051W, strain arl3, stronger effect = lower value 0.995 | locus YPL078C, strain atp4, stronger effect = lower value 1.02 | locus YPL106C, strain sse1, stronger effect = lower value 1.04 | locus YPL240C, strain hsp82, stronger effect = lower value 1.01 | [23] 0.995 | locus YPR119W, strain clb2, stronger effect = lower value 0.988 | locus YPR141C, strain kar3, stronger effect = lower value 0.982 | locus YPR163C, strain tif3, stronger effect = lower value 0.97 | locus YPR167C, strain met16, stronger effect = lower value 0.983 | strain wtn01, stronger effect = lower value 0.995

From PubChem BioAssay AID1159580 (chemical genetic matrix, 2015)
